Where “and” joins values, the source holds several entries; their conditions need not be identical. Equal entries are not always repeated. Inconclusive results are not listed. The source holds several records for some structures; these can differ, active in one and inactive in another. Calls of active or inactive are those of the source. Rule for the calls, unless noted: active = hit-call score of the fitted dose curve at least 0.9, where 1 is the maximum; inactive = score below 0.9.
Legend:
[1] = ATG_NFI_CIS: Attagene CIS-FACTORIAL HepG2 Assay for human Nuclear Factor I (NFI) (AID 2282989); conditions: HepG2 cis-regulatory reporter, NFI response element transcription; actives raise or lower the signal
Summary of the method: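 After transient transfection of HepG2 with cis-promoter reporter constructs and 24 h dosing, RNA is reverse-transcribed, amplified, 6-FAM end-labelled and HpaI-digested before capillary analysis. Bidirectional curve fitting against DMSO.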

[2] = molecular target: Myc proto-oncogene protein (Homo sapiens) (UniProt P01106); assay: ATG_Myc_CIS: Attagene CIS-FACTORIAL HepG2 Assay for human Myelocytomatosis (Myc) Proto-Oncogene Transcription Factor (AID 2282990); conditions: HepG2, Attagene cis-reporter transcription factor activity; actives raise or lower the signal
Summary of the method: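 After 24 h chemical treatment of HepG2 cells carrying multiplexed cis-regulated reporter constructs, reporter transcripts quantified by RT-PCR and capillary electrophoresis of fluorescent fragments. Gain or loss fitted against DMSO baseline.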

[3] = ATG_NF_kB_CIS: Attagene CIS-FACTORIAL HepG2 Assay for human Nuclear Factor Kappa B (NF-kB) (AID 2282991); conditions: HepG2 Attagene cis-factorial NF-kB reporter mRNA; actives raise or lower the signal
Summary of the method: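 HepG2 cells transiently transfected with multiplexed cis-element reporter units measuring endogenous transcription factor activity; reporter mRNA read 24 h after dosing by RT-PCR, fluorescent labelling, HpaI digestion and capillary electrophoresis. Bidirectional fit against DMSO baseline.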

[4] = ATG_NRF2_ARE_CIS: Attagene CIS-FACTORIAL HepG2 Assay for human Nuclear Factor Erythroid 2 Related Factor 2 (NFR2) response to Antioxidant Response Elements (ARE) (AID 2282992); conditions: HepG2 Attagene ARE/NRF2 reporter, transcription factor activity; actives raise or lower the signal
Summary of the method: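 HepG2 cells transiently transfected with multiplexed cis-element reporter constructs, 24 h after chemical dosing; reporter mRNA quantified by RT-PCR, fluorescent primer extension, HpaI digestion and capillary electrophoresis. Bidirectional fit relative to DMSO.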

[5] = ATG_Oct_MLP_CIS: Attagene CIS-FACTORIAL HepG2 Assay for human Octamer-Binding Transcription Factor (Oct) (AID 2282993); conditions: HepG2 Attagene cis-factorial Oct reporter, mRNA; actives raise or lower the signal
Summary of the method: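 Cells of the HepG2 line express promoter-controlled reporter sequences whose mRNA levels, after 24 h treatment, are measured by RT-PCR and capillary electrophoresis. Increases and decreases are scored relative to DMSO.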

[6] = molecular target: Peroxisome proliferator-activated receptor gamma (Homo sapiens) (UniProt P37231); assay: ATG_PPARg_TRANS: Attagene TRANS-FACTORIAL HepG2 Assay for human Peroxisome Proliferator-activated Receptor-gamma (PPARg) (AID 2283007; active = hit-call score of the fitted dose curve at least 0.9, where 1 is the maximum)
Summary of the method: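 HepG2 cells transiently transfected with multiplexed GAL4-UAS reporter units and exogenous chimeric NR-Gal4 proteins; reporter mRNA quantified after 24 h compound exposure by RT-PCR, fluorescent labelling, HpaI digestion and capillary electrophoresis; gain-of-signal fitted versus DMSO baseline.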

[7] = molecular target: Nuclear receptor subfamily 1 group I member 2 (Homo sapiens) (UniProt O75469); assay: ATG_PXR_TRANS: Attagene TRANS-FACTORIAL HepG2 Assay for human Pregnane X Receptor (PXR) (AID 2283008; active = hit-call score of the fitted dose curve at least 0.9, where 1 is the maximum)
Summary of the method: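 HepG2 cells transiently transfected with GAL4-UAS reporter units and PXR-Gal4 chimera, exposed 24 h. Reporter mRNA quantified by RT-PCR, fluorescent labelling, HpaI digestion and capillary electrophoresis; gain of signal vs DMSO.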

[8] = molecular target: human Retinoic Acid Receptor gamma (RARg), RARG (gene 5916) (UniProt P13631); assay: ATG_RARg_TRANS: Attagene TRANS-FACTORIAL HepG2 Assay for human Retinoic Acid Receptor gamma (RARg) (AID 2283009; active = hit-call score of the fitted dose curve at least 0.9, where 1 is the maximum)
Summary of the method: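 Transient transfection of HepG2 with multi-reporter constructs, then 24 h chemical treatment. Total RNA isolated, reverse-transcribed, PCR-amplified, fluorescently labelled and resolved by capillary electrophoresis; activity scored as mRNA induction versus DMSO.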

[9] = molecular target: Cellular tumor antigen p53 (Homo sapiens) (UniProt P04637); assay: ATG_p53_CIS: Attagene CIS-FACTORIAL HepG2 Assay for human p53 Transcription Factor (AID 2282994); conditions: HepG2 p53 cis-element reporter, Attagene mRNA; actives raise or lower the signal
Summary of the method: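 HepG2 cells transiently transfected with cis-regulated multiple reporter transcription units, dosed 24 h. Reporter mRNA measured by RT-PCR, 6-FAM primer extension, HpaI digestion and capillary electrophoresis; bidirectional fit relative to DMSO.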

[10] = molecular target: human Retinoic Acid Receptor beta (RARb), RARB (gene 5915) (UniProt P10826); assay: ATG_RARb_TRANS: Attagene TRANS-FACTORIAL HepG2 Assay for human Retinoic Acid Receptor beta (AID 2283004; active = hit-call score of the fitted dose curve at least 0.9, where 1 is the maximum)
Summary of the method: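 Induction of reporter mRNA from a chimeric RARb-Gal4 construct was measured by RT-PCR, FAM labelling, HpaI digestion and capillary electrophoresis. Measurements followed 24 h compound treatment of transiently transfected human HepG2 liver cells, with DMSO as baseline.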

[11] = molecular target: Retinoic acid receptor alpha (Homo sapiens) (UniProt P10276); assay: ATG_RARa_TRANS: Attagene TRANS-FACTORIAL HepG2 Assay for human Retinoic Acid Receptor alpha (RARa) (AID 2283005; active = hit-call score of the fitted dose curve at least 0.9, where 1 is the maximum)
Summary of the method: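 Reporter transcripts, measured by RT-PCR with fluorescent labeling and capillary electrophoresis after 24 h dosing, reflect activity of an exogenous human RARa–GAL4 fusion in transiently transfected HepG2. Fitted for increase relative to DMSO.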

[12] = molecular target: human Peroxisome Proliferator-activated Receptor alpha (PPARa), PPARA (gene 5465) (UniProt Q07869); assay: ATG_PPARa_TRANS: Attagene TRANS-FACTORIAL HepG2 Assay for human Peroxisome Proliferator-activated Receptor alpha (PPARa) (AID 2283001; active = hit-call score of the fitted dose curve at least 0.9, where 1 is the maximum)
Summary of the method: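 Read-out is fluorescence of reporter cDNA fragments resolved by capillary electrophoresis after RT-PCR. Human HepG2 liver cells carried transfected PPARa-Gal4 chimera and GAL4-UAS reporter units, treated 24 h; activity scored as increase over DMSO.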

[13] = molecular target: human Peroxisome Proliferator-activated Receptor delta (PPARd), PPARD (gene 5467) (UniProt Q03181); assay: ATG_PPARd_TRANS: Attagene TRANS-FACTORIAL HepG2 Assay for human Peroxisome Proliferator-activated Receptor delta (PPARd) (AID 2283002; active = hit-call score of the fitted dose curve at least 0.9, where 1 is the maximum)
Summary of the method: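 Read-out is induced reporter mRNA, quantified by RT-PCR with fluorescent labelling and capillary electrophoresis after 24 h dosing. Cells are HepG2 transiently carrying multiple GAL4-UAS reporter units driven by exogenous NR-GAL4 chimeras; DMSO serves as baseline.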

[14] = BSK_3C_TissueFactor: BioMAP Diversity Plus: 3C Assay for Tissue Factor Biomarker Activity (AID 2282997); conditions: BioMAP 3C HUVEC, tissue factor biomarker readout; actives raise or lower the signal
Summary of the method: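 Dosing of human umbilical vein endothelial cells preceded a 24 h incubation. Tissue Factor was then read by ELISA, with increases and decreases both scored relative to DMSO controls.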

[15] = BSK_3C_VCAM1: BioMAP Diversity Plus: 3C Assay for Vascular cell adhesion molecule 1 (VCAM1) Biomarker Activity (AID 2282999); conditions: BioMAP 3C HUVEC, VCAM1 ELISA, cytokine-stimulated; actives raise or lower the signal
Summary of the method: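 Endothelial cells from human umbilical vein are treated with test chemical. At 24 h, VCAM-1 is measured by ELISA, and responses in either direction are fitted relative to DMSO.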

[16] = BSK_4H_Eotaxin3: BioMAP Diversity Plus: 4H Assay for Eotaxin 3 Biomarker Activity (AID 2283000); conditions: primary human endothelial cells (HUVEC); actives raise or lower the signal
Summary of the method: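 Human umbilical vein endothelial cells (BSK_4H system) dosed with test chemical; Eotaxin-3 (CCL26) measured by ELISA 24 h after dosing. Bidirectional curve fitting relative to DMSO negative control as baseline.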

[17] = read-out: Intercellular Adhesion Molecule 1 (ICAM1), ICAM1 (gene 3383); assay: BSK_3C_ICAM1: BioMAP Diversity Plus: 3C Assay for Intercellular Adhesion Molecule 1 (ICAM1) Biomarker Activity (AID 2283003); conditions: primary human endothelial cells (HUVEC); actives raise or lower the signal
Summary of the method: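 ICAM-1 levels measured by ELISA after HUVEC cultures in the 3C system had been dosed for 24 h. Gain or loss of signal relative to DMSO was fitted in both directions.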

[18] = BSK_3C_Proliferation: Cell Proliferation Assessment in the BioMAP Diversity Plus: 3C Assay (AID 2283006); conditions: primary human endothelial cells (HUVEC);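 note: potency may reflect either rise or fall in cell number versus DMSO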
Summary of the method: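 Read-out is total protein by SRB absorbance at 560 nm, taken as a proxy for relative cell number. Primary human umbilical vein endothelium cultured below confluence was dosed for 48 h, TCA-fixed and SRB-stained; curves were fitted bidirectionally versus DMSO.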

[19] = molecular target: human RAR-related Orphan Receptor beta (RORb), RORB (gene 6096) (UniProt Q92753); assay: ATG_RORb_TRANS: Attagene TRANS-FACTORIAL HepG2 Assay for human RAR-related Orphan Receptor beta (RORb) (AID 2283010; active = hit-call score of the fitted dose curve at least 0.9, where 1 is the maximum)
Summary of the method: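 Readout is reporter-gene mRNA induction, detected as fluorescence after RT-PCR and capillary electrophoresis, fitted for gain of signal against DMSO controls. Transiently transfected HepG2 liver cells carrying GAL4-UAS reporter constructs were treated for 24 hours.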

Measured: AC50

Peroxisome proliferator-activated receptor gamma (Homo sapiens), sequence (P37231 whole entry, looked up, the tested form may be a part): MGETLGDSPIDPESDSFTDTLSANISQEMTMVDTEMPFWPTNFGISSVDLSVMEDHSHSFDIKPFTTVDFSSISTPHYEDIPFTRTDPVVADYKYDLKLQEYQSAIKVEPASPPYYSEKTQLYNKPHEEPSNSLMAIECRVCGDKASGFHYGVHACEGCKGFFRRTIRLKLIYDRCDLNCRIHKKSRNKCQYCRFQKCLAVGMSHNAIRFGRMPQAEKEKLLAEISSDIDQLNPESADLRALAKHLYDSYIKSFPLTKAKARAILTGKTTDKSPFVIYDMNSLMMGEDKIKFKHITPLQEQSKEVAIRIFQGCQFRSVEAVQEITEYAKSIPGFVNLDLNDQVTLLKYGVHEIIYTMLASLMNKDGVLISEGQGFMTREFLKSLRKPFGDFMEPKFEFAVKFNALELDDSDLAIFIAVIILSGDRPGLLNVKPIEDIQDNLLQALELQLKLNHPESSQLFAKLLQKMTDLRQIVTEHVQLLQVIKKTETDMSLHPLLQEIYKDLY
Nuclear receptor subfamily 1 group I member 2 (Homo sapiens), sequence (O75469 whole entry, looked up, the tested form may be a part): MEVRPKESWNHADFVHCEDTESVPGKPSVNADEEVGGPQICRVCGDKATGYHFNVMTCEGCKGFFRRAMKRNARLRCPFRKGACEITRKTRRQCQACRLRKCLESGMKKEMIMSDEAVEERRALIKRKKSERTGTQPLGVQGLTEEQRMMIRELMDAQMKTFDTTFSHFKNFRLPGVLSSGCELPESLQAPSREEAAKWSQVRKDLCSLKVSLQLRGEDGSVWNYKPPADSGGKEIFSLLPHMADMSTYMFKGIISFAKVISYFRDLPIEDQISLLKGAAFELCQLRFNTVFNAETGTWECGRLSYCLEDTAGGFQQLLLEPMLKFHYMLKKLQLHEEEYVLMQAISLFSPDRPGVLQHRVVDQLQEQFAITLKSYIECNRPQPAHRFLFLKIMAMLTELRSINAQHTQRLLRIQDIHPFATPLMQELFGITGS
human Peroxisome Proliferator-activated Receptor delta (PPARd), PPARD (gene 5467), sequence (Q03181 whole entry, looked up, the tested form may be a part): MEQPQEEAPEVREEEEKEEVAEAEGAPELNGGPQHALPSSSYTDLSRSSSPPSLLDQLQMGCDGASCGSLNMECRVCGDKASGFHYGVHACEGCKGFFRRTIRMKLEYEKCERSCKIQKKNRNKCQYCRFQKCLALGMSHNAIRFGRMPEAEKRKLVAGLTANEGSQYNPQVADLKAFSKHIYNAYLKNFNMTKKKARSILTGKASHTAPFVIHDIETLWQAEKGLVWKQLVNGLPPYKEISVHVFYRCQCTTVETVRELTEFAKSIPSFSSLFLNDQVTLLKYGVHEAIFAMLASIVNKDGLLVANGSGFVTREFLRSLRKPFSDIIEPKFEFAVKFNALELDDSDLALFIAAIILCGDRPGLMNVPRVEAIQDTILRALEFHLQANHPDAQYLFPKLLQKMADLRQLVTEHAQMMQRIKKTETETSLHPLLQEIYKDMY
Myc proto-oncogene protein (Homo sapiens), sequence (P01106 whole entry, looked up, the tested form may be a part): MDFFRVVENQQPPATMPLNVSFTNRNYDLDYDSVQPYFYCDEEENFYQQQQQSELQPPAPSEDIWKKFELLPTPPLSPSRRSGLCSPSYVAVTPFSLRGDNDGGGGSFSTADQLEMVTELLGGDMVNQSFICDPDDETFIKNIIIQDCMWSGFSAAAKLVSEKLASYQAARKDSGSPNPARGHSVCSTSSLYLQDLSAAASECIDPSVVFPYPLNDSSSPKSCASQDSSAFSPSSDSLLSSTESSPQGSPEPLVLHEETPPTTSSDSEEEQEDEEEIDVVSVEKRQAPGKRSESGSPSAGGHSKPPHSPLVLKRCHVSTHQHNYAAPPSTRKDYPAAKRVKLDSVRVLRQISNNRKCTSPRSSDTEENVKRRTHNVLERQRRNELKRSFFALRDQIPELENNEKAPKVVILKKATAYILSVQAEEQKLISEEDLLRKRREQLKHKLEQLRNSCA
human Peroxisome Proliferator-activated Receptor alpha (PPARa), PPARA (gene 5465), sequence (Q07869 whole entry, looked up, the tested form may be a part): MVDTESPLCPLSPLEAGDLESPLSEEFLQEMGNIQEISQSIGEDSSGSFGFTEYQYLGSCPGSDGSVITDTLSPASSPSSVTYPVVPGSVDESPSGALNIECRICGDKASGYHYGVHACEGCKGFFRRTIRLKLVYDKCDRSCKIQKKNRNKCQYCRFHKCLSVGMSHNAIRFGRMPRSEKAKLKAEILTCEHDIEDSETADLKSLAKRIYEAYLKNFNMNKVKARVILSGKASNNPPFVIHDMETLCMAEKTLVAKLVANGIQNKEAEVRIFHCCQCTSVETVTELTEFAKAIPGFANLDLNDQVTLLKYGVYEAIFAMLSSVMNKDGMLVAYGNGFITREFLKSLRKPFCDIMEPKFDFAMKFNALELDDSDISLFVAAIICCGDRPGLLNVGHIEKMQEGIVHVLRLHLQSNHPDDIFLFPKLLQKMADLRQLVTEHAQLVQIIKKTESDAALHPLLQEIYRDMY
human RAR-related Orphan Receptor beta (RORb), RORB (gene 6096), sequence (Q92753 whole entry, looked up, the tested form may be a part): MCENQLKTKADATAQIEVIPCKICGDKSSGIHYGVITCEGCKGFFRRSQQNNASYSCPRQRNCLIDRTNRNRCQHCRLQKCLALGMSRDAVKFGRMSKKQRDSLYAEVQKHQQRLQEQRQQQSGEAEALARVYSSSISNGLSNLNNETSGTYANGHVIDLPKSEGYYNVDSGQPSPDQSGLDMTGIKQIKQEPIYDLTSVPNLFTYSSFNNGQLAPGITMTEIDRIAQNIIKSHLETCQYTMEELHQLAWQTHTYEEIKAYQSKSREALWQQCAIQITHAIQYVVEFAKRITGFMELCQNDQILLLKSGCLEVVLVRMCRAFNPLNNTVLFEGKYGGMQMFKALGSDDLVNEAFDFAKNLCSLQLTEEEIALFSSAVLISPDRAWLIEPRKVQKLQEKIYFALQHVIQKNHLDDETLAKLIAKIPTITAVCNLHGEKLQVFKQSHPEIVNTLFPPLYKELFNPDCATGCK
Cellular tumor antigen p53 (Homo sapiens), sequence (P04637 whole entry, looked up): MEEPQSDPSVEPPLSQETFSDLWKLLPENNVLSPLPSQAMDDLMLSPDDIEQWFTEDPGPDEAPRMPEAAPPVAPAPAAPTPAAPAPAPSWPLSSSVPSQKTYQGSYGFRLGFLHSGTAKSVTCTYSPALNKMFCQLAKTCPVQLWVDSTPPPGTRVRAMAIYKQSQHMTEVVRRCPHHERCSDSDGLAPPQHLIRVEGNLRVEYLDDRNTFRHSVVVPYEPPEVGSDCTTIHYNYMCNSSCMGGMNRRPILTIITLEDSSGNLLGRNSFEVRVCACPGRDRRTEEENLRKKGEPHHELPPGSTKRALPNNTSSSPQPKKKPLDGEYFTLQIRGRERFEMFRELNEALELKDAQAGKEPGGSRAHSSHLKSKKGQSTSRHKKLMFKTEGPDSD
Retinoic acid receptor alpha (Homo sapiens), sequence (P10276 whole entry, looked up, the tested form may be a part): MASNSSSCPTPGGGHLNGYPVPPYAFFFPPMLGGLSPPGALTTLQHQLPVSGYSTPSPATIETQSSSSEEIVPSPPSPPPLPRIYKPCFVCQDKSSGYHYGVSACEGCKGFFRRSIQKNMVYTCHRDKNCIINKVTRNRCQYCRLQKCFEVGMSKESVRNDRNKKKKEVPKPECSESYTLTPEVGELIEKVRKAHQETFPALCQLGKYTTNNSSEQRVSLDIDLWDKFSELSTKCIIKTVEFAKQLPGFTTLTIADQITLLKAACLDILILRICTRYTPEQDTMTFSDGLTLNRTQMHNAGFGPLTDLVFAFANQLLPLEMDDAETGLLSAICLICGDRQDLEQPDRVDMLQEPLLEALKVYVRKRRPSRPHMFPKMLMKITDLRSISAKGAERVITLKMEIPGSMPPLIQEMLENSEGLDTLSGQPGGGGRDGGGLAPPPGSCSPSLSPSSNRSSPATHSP
human Retinoic Acid Receptor gamma (RARg), RARG (gene 5916), sequence (P13631 whole entry, looked up): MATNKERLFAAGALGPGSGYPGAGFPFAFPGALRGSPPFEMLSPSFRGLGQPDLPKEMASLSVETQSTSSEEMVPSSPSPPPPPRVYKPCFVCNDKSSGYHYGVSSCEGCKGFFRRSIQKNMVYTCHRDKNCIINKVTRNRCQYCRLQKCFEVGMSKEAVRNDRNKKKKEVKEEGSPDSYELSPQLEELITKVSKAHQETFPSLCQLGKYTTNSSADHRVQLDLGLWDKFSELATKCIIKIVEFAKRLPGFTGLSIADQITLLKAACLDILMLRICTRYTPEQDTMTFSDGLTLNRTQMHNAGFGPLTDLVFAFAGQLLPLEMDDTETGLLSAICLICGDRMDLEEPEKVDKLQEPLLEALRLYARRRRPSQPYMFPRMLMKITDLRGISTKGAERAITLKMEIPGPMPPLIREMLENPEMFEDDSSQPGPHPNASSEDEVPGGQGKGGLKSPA
human Retinoic Acid Receptor beta (RARb), RARB (gene 5915), sequence (P10826 whole entry, looked up, the tested form may be a part): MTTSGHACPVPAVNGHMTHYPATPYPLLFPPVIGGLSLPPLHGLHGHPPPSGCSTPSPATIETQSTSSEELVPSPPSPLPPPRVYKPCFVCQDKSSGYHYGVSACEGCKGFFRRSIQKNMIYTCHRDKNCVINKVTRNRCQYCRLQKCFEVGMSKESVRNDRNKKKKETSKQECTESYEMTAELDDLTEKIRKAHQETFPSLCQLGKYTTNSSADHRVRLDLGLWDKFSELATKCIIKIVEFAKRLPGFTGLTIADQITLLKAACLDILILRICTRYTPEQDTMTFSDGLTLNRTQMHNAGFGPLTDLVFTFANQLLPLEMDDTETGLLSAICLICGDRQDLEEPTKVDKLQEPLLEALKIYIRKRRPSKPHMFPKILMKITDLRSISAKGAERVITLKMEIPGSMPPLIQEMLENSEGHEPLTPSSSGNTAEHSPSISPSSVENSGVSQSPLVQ

Fc1ccc(C2(Cn3cncn3)OC2c2ccccc2Cl)cc1 (stereo unspecified)
inactive: [1] | [2] | [3] | [5] | [6] | [8]
active: [4] 44.7 µM | [7] 2.24 µM

CCOP(OCC)OCC
inactive: [1] | [2] | [3] | [4] | [9] | [10] | [11] | [7]

C[C@H]1CCCC(=O)CCC/C=C/c2cc(O)cc(O)c2C(=O)O1
active: [5] 10.7 µM | [7] 0.407 µM
inactive: [1] | [2] | [3] | [4] | [12] | [13] | [6]

CCCCC(CC)CO[N+](=O)[O-] (stereo unspecified)
active: [4] 167 µM | [14] 28.6 µM | [16] 30.4 µM | [18] 30.8 µM
inactive: [1] | [2] | [15] | [13] | [17] | [7]

CC(C)(C)CC(C)(C)c1ccc(O)cc1
active: [4] 11 µM [middle of 4 runs] | [14] 7.99 µM | [15] 6.92 µM | [16] 8.11 µM | [17] 10.8 µM | [7] 8.34 µM and 7.58 µM and 5.92 µM
inactive: [1] | [2] | [3] | [13] | [7] | [19]

COC(=O)Cc1ccccc1
not listed: [3] | [8] | [10] | [11] | [18]
inactive: all other assays above

Reference: PubChem BioAssay (EPA / NIEHS)
